Bioassay records: PubChem, National Center for Advancing Translational Sciences (NCATS)
Shiga toxin inh: A qHTS for Small Molecule Inhibitors of Shiga Toxin; Vero cells, Shiga toxin protein synthesis inhibition reporter; inhibition, % at 38.7 µM; 9.2% of 290,000 active; in the data active = inhibition mostly above about 28%, no sharp cut-off; inactive = mostly below about 43%; also: 0% is about no effect
Cycloheximide cs: Cycloheximide Counterscreen for Small Molecule Inhibitors of Shiga Toxin | cell reporter, cycloheximide protein synthesis inhibition counterscreen | max response, % | 12% of 300,000 active | AID 2314, 2010; in the data active = max response mostly above about 13%, no sharp cut-off; inactive = mostly below about 14%; also: read at 38.3 µM for the half of the compounds with a filed dose; 0% is about no effect
NS1 inh: qHTS Assay for Inhibitors of Influenza NS1 Protein Function; Potency, µM (series often up to 46.1 µM), without a hit: at the highest dose activity, positive = more growth; 0.4% of 270,000 active; AID 2326, 2010; calls by dose curve; also: potency is read from the fitted curve at half-maximal effect; actives are rising curves; nearly all actives have a fitted effect of over 50% in size
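S. cerevisiae expressing influenza A NS1, grown in glucose, washed, then diluted 1:100 into pH 6.0 -URA galactose medium with 23 nl compound. Growth recovery read as OD600; NS1-free strain serves as control.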
Pf growth 96h: Primary qHTS for delayed death inhibitors of the malarial parasite plastid, 96 hour incubation; 6.9% of 320,000 active; AID 504834, 2011; Potency, µM (series often up to 28.7 µM), without a hit: at the top dose activity change, negative = inhibition, most hits filed as inhibitors; P. falciparum luciferase reporter growth, 96 h; also: potency is read from the fitted curve at half-maximal effect; % is scaled to controls: 0 for no effect and ±100 for the full control effect
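Compounds incubated with erythrocytes infected by luciferase-expressing P. falciparum (2% hematocrit, 0.05% parasitemia final) for 96 hours, 37 C in 5% CO2. Growth inhibition scored as decreased luciferase luminescence.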
Pf growth 48h: Primary qHTS for delayed death inhibitors of the malarial parasite plastid, 48 hour incubation | 5.9% of 310,000 active | P. falciparum luciferase growth in erythrocytes, 48 h | Potency, µM (doses to about 28.7 µM), for inactives: at the highest dose activity change, negative = inhibition, usual class: inhibitors | AID 504832, 2011; also: potency is read from the fitted curve at half-maximal effect; % is scaled to controls: 0 for no effect and ±100 for the full control effect
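Compounds are pin-transferred into medium, infected erythrocytes (2% hematocrit, 0.1% parasitemia final) are added, and plates sit one parasite generation at 37 C in 5% CO2. Detection reagent is then added and luminescence measured.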
Sm TGR inh: qHTS Assay for the Inhibitors of Schistosoma Mansoni Peroxiredoxins | Schistosoma mansoni thioredoxin glutathione reductase (TGR), Q962Y6 | purified TGR, DTNB reduction, TNB absorbance 405 nm | Potency, µM (titrated, usually from 114 µM), without a hit: top-dose activity change, negative = inhibition, hits mostly inhibitors | 3% of 360,000 active | AID 485364, 2010; also: potency is read from the fitted curve at half-maximal effect; % is scaled to controls: 0 for no effect and ±100 for the full control effect; nearly all actives have a fitted effect of over 60% in size
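TGR 20 nM + NADPH 100 uM (dispensed conc.), cpd preinc 15 min RT; start with NADPH (500 uM addition) then DTNB (15 mM addition). Kinetic TNB absorbance, 405 nm filter. Four-parameter Hill fit across titration.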
* marks the source's active call; other numbers are inactive results; i = inactive; ? = inconclusive; / = no result shown; + = active, no number; [ ] = remark or other dose. Most compounds without a hit are left out; they make up all but 21% or so of the library. Unless noted, calls follow the shape of the dose curve; as a rule, active = well fitted curve in the direction sought with a large enough effect; inconclusive = small, poorly fitted or top-dose-only effect, or another doubt; inactive = no such curve, though single readings can be large; an effect the other way counts as inactive or inconclusive.

SMILES | Shiga toxin inh | Cycloheximide cs | NS1 inh | Pf growth 96h | Pf growth 48h | Sm TGR inh
Cc1ccc(NC(=O)CN(C)C(=O)CSc2nnc(NC(C)C)s2)cc1 | / | / | / | -8.2% | ? | -5.7%
Cc1cc(=O)[nH]c(SCC(=O)Nc2ccc(Cl)cn2)n1 | -5.0 | -1.0 | -0.5% | 14.6% | / | -10.0%
Cc1ccc2[nH]c3c(=O)n(CC(=O)N4CCN(c5ccccc5F)CC4)ncc3c2c1 | / | / | / | / | / | 2.8%
Nc1nnc(SCC(=O)c2ccc3c(c2)NC(=O)CO3)s1 | 9.0 | 6.2 | 2.9% | ? | 5.7% | -4.7%
CCCCCN(C(=O)CCC(=O)OCc1cccc(F)c1)c1c(N)n(CCCC)c(=O)[nH]c1=O | / | / | / | ? | ? | -9.2%
O=C(O)c1cc(N/N=C/c2ccc(OCc3ccccc3)cc2)ccc1Cl | 149.0* | 72.4* | / | 247.3%[5.75 µM] | 353.3% | -1.1%
O=C(CCSCc1ccccc1)Nc1ccc2c(c1)OCCO2 | 48.2* | 58.5* | -9.1% | 58.7% | 100.9% | 13.4%
Cc1nc2ccc(N=NC3=C(O)CC(C)(C)CC3=O)cc2s1 | 110.4* | 95.8* | -3.6% | 33.4% | 70.3% | -11.7%
C/C(=N\NC(=O)c1ccc2c(c1)OCO2)c1ccc(NC(=O)CCCC(=O)O)cc1 | 56.8* | 33.9* | -4.7% | 37.1% | 37.3% | -32.4%
CS(=O)(=O)N1N=C(c2ccccc2)CC1c1ccc2c(c1)OCO2 (stereo unspecified) | 99.0* | 66.3* | 8.7% | 6.2% | 85.8% | -9.2%
O=C(NNC(=O)c1ccccc1C(F)(F)F)c1csc(N2CCOCC2)n1 | -13.8 | -2.0 | -4.3% | -9.0% | 10.7% | -0.6%
CCOc1ccc(NC(=O)C2C(c3ccccc3)C2(Cl)Cl)cc1 (stereo unspecified) | 41.7* | 21.0* | -11.4% | ? | 0.0% | -10.0%
CC(C)(C)OC(=O)CNC(=O)c1[nH]cnc1C(=O)N[C@@H](CCCCNC(=O)OC(C)(C)C)C(=O)OC(C)(C)C | -6.6 | -0.8 | -1.2% | ? | ? | -5.1%
COC(=O)c1ccc2c(c1)NC(=O)C(N1CCOCC1)S2 (stereo unspecified) | -15.6 | -2.9 | -10.1% | 80.1% | 6.6% | 7.7%
O=C(NCc1ccco1)C(c1ccccc1)N(Cc1cccnc1)C(=O)Cn1nnc2ccccc21 (stereo unspecified) | -3.9 | -5.2 | 1.2% | / | -14.9% | 39.8µM*
Cc1nn(CC(=O)Nc2cccc(Cl)c2)c(=O)c2cc(-c3ccccc3)nn12 | -3.0 | -9.4 | -2.0% | -11.0% | 0.0% | 1.9%
CC12CCC(C(=O)N3CCCCC3)(CC1=O)C2(C)C (stereo unspecified) | -5.6 | 0.9 | 13.0% | -11.6% | 25.4% | 1.4%
COc1ccccc1NS(=O)(=O)c1ccc2nc(CCl)[nH]c2c1 | -2.6 | 15.9 | 2.6% | 4.8% | 9.3% | 35.5µM*
CCCCCCOc1ccc(CN2CCN(CC)CC2)cc1 | 140.0* | 54.6* | -4.7% | 249.5% | / | -0.8%
CC(C)(C)n1ncc2c(=O)n(Cc3ccccc3Br)cnc21 | / | / | / | ? | 2.94µM* | -0.3%
CC(C)(C)N(CC#CCC1(O)c2ccccc2-c2ccccc21)CCO | 18.6 | -1.5 | 6.5% | 11.7µM* | ? | -25.7%
COc1ccc(/C=C2/C(=O)NC(=O)N(c3ccccc3)C2=O)cc1CN1C(=O)c2ccccc2C1=O | -7.5 | -2.7 | -3.4% | -2.1% | 3.0% | ?
O=C(N/N=C/c1ccc(F)cc1)c1cccc(NC(=O)c2ccccc2Cl)c1 | 36.4* | 20.5* | 2.9% | -5.7% | -3.3% | 2.8%
c1ccc(Nc2c(-c3c[nH]c4ccccc34)nc3ccccn23)cc1 | / | / | / | / | / | 7.7%
CC(C)Cn1c(N)c(C(=O)CCl)c(=O)n(C)c1=O | -16.8 | -2.6 | 7.9% | ? | -14.7% | 20µM*
SMILES | Shiga toxin inh | Cycloheximide cs | NS1 inh | Pf growth 96h | Pf growth 48h | Sm TGR inh
CN(C)S(=O)(=O)c1cccc(NC(=O)c2ccc(S(=O)(=O)N3CCCC3)cc2)c1 | / | / | / | ? | -23.2% | 1.5%
COc1ccc(OCCSc2nc(-c3ccccc3)cc(=O)[nH]2)cc1 | -6.1 | 12.8 | / | ? | -10.5% | -0.5%
CCN(CC)CCCNC(=O)C1CCN(S(=O)(=O)CC)CC1 | / | / | / | / | / | -0.3%
CCOCC(=O)Nc1ccc(Br)c(C)c1 | 76.1* | 31.5* | 2.5% | 5.7% | 36.6% | /
O=C(NNC(=O)C1C2C=CC(C2)C1C(=O)O)c1cc(Cl)ccc1O (stereo unspecified) | 21.2 | 19.3* | 14.5% | -13.8% | 10.1% | -4.0%
CC(NC(=O)c1ccc(S(=O)(=O)C(F)F)cc1)c1ccccc1 (stereo unspecified) | -9.5 | 2.6 | / | -3.9% | ? | 9.7%
COc1ccc(CC(=O)c2ccc(OC)c(OC)c2)cc1 | 130.0 | 23.2* | -6.6% | -16.5% | -11.7% | 2.9%
COc1ccccc1CNC(=O)C1CCC(CNS(=O)(=O)c2ccccc2)CC1 (stereo unspecified) | -9.0 | -5.7 | -7.6% | 13.1% | -0.4%[0.00184 µM] | 6.0%
O=C(Cn1c(=O)n(CCc2c[nH]c3ccccc23)c(=O)c2cccnc21)Nc1ccccc1F | -7.4 | -0.7 | 19.9% | -15.5% | ? | -7.8%
CCN(CC)c1ccc(C(=O)NNC(=O)CCl)cc1 | 51.4 | 31.5* | / | ? | 6.57µM* | 20µM*
CCc1ccc(N2C(=O)C3CCCN3C2=S)cc1 (stereo unspecified) | 51.6* | 12.6 | -2.9% | 16.2% | ? | 0.0%
C/C(N)=C(/C#N)C(=O)CSc1cc(Cl)ccc1Cl | 4.8 | -1.4 | -5.7% | 2.4% | 16.7% | -1.8%
Cc1ccc(NC(=O)NN2CCOCC2)cc1 | 29.2 | 16.0* | 3.2% | ? | 46.3% | 5.1%
Cc1cccc(OCC(=O)NCCNC(=O)c2ccco2)c1 | -4.9 | -4.8 | -8.5% | -21.0% | 5.5% | -3.2%
COc1ccc(CCNC(=S)N2CCN(S(=O)(=O)c3ccc(C)cc3)CC2)cc1 | / | / | / | 2.62µM* | 2.94µM* | -1.0%
COc1ccc(CCNc2ccc(C)cc2)cc1 | 17.5 | 16.5 | -6.9% | / | 25.3% | -1.0%
O=C(CSc1nccn1C1CCCC1)Nc1ccccc1 | / | / | / | / | / | 10.2%
CCOc1ccc(-c2cc(C(=O)N3CCN(c4ccccn4)CC3)c3ccccc3n2)cc1 | 53.9* | 35.2* | -31.4% | / | -43.8% | -1.8%
Cc1cccc(C2(c3cccc(C)c3)OC(=O)c3ccccc32)c1 | -27.4 | -5.3 | 15.1% | ? | ? | 14.9%
COc1ccc(C(=O)N(C)Cc2cnn(Cc3ccccc3)c2)cc1S(=O)(=O)N1CCOCC1 | / | / | / | ? | ? | -19.2%
CC(C)OC(=O)NC(C)(C)COC(=O)Nc1cccc(Cl)c1 | -2.2 | 13.6* | -20.5% | -22.7% | ? | -28.4%
